Reference: PubChem BioAssay (NCI)
The panel holds about 79,000 compounds, 15% with a hit somewhere; the sample as a whole holds those more often. A number with no mark means an inactive call. Activity calls are given as the source filed them. Rule as the data show it: active = growth inhibition above about 70%; inactive = the rest.

Tests used:
[1] = NCI Yeast Anticancer Drug Screen. Data for the rad50 strain (AID 155);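 also: 0% = growth of vehicle-only cultures of the same strain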; conditions: S. cerevisiae rad50 strain growth inhibition, hits give high values
In short: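 Cells are treated with compound, grown, and their growth is then scored against vehicle-only cultures of the same repair-deficient yeast strain.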

[2] = NCI Yeast Anticancer Drug Screen. Data for the mec2-1 strain (AID 157); conditions: S. cerevisiae mec2-1 strain, hits give high values
In short: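 Readout is yeast growth inhibition, normalised to vehicle-treated controls, in the mec2-1 strain exposed to compound.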

[3] = NCI Yeast Anticancer Drug Screen. Data for the sgs1 mgt1 strain (AID 161);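 also: 0% = growth of cultures given vehicle only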; conditions: S. cerevisiae sgs1 mgt1 strain, hits give high values
In short: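 Growth of a repair-deficient yeast mutant was monitored after compound treatment and expressed as inhibition relative to vehicle-treated cultures.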

[4] = NCI Yeast Anticancer Drug Screen. Data for the cln2 rad14 strain (AID 165);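 also: 0% = growth equal to vehicle treated cultures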; conditions: S. cerevisiae cln2 rad14 strain, hits give high values
In short: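 Relative to vehicle controls, growth inhibition of compound-treated cln2 rad14 yeast was recorded.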

[5] = NCI Yeast Anticancer Drug Screen. Data for the bub3 strain (AID 167); conditions: S. cerevisiae bub3 mutant strain, hits give high values
In short: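 Part of a panel of yeast mutants defective in DNA damage repair or cell cycle regulation. Each strain is grown with compound, and inhibition is calculated relative to solvent-treated cultures.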

[6] = NCI Yeast Anticancer Drug Screen. Data for the mlh1 rad18 strain (AID 175); conditions: S. cerevisiae mlh1 rad18 strain growth inhibition, hits give high values
In short: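 Test agents were incubated with a yeast strain of defined genotype (DNA damage repair defect). Inhibition of growth was derived by comparison with vehicle-exposed cultures.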

[7] = at 5.0 µM (retest, dose inferred, filed as 0.5)
[8] = at 50.0 µM (retest, dose inferred, filed as 5.0)

CC1(OO)CCC2CC1C2(C)C (stereo not given)
growth inhibition [1, 7]: 9% | growth inhibition [1, 8]: 77% (active) | growth inhibition ([1]; at 50.0 µM): 90.2% (active) | growth inhibition [2, 7]: 6% | growth inhibition [2, 8]: 99% (active) | growth inhibition ([2]; at 50.0 µM): 99.6% (active) | growth inhibition [3, 7]: -2% | growth inhibition [3, 8]: 68% | growth inhibition ([3]; at 50.0 µM): 99.4% (active) | growth inhibition [4, 7]: 4% | growth inhibition [4, 8]: 65% | growth inhibition ([4]; at 50.0 µM): 82.7% (active) | growth inhibition [5, 7]: -1% | growth inhibition [5, 8]: 95% (active) | growth inhibition ([5]; at 50.0 µM): 99.5% (active) | growth inhibition [6, 7]: 13% | growth inhibition [6, 8]: 94% (active) | growth inhibition ([6]; at 50.0 µM): 98.2% (active)

O=[N+]([O-])c1ccc(Br)c([N+](=O)[O-])c1
growth inhibition [1, 7]: 83% (active) | growth inhibition [1, 8]: 98% (active) | growth inhibition ([1]; at 50.0 µM): 99% (active) | growth inhibition [2, 7]: 7% | growth inhibition [2, 8]: 99% (active) | growth inhibition ([2]; at 50.0 µM): 99.4% (active) | growth inhibition [3, 7]: 8% | growth inhibition [3, 8]: 98% (active) | growth inhibition ([3]; at 50.0 µM): 99.2% (active) | growth inhibition [4, 7]: -6% | growth inhibition [4, 8]: 98% (active) | growth inhibition ([4]; at 50.0 µM): 98.3% (active) | growth inhibition [5, 7]: -15% | growth inhibition [5, 8]: 98% (active) | growth inhibition ([5]; at 50.0 µM): 98.9% (active) | growth inhibition [6, 7]: 17% | growth inhibition [6, 8]: 98% (active) | growth inhibition ([6]; at 50.0 µM): 99.2% (active)

COc1ccc([As](O[As](c2ccc(OC)cc2)c2ccc(OC)cc2)c2ccc(OC)cc2)cc1
growth inhibition [1, 7]: 99% (active) | growth inhibition [1, 8]: 99% (active) | growth inhibition ([1]; at 50.0 µM): 99.2% (active) | growth inhibition [2, 7]: 100% (active) | growth inhibition [2, 8]: 100% (active) | growth inhibition ([2]; at 50.0 µM): 99.6% (active) | growth inhibition [3, 7]: 100% (active) | growth inhibition [3, 8]: 100% (active) | growth inhibition ([3]; at 50.0 µM): 99.5% (active) | growth inhibition [4, 7]: 99% (active) | growth inhibition [4, 8]: 99% (active) | growth inhibition ([4]; at 50.0 µM): 99.4% (active) | growth inhibition [5, 7]: 99% (active) | growth inhibition [5, 8]: 99% (active) | growth inhibition ([5]; at 50.0 µM): 99.4% (active) | growth inhibition [6, 7]: 99% (active) | growth inhibition [6, 8]: 99% (active) | growth inhibition ([6]; at 50.0 µM): 99.5% (active)

OCC1N2CCC(CC2)C1(O)O (stereo not given)
growth inhibition [1, 7]: -2% | growth inhibition [1, 8]: 5% | growth inhibition ([1]; at 50.0 µM): -11.8% | growth inhibition [2, 7]: 2% | growth inhibition [2, 8]: -3% | growth inhibition ([2]; at 50.0 µM): -6.9% | growth inhibition [3, 7]: -3% | growth inhibition [3, 8]: 1% | growth inhibition ([3]; at 50.0 µM): 0.1% | growth inhibition [4, 7]: 2% | growth inhibition [4, 8]: 2% | growth inhibition ([4]; at 50.0 µM): -16.1% | growth inhibition [5, 7]: 1% | growth inhibition [5, 8]: -4% | growth inhibition ([5]; at 50.0 µM): 34.5% | growth inhibition [6, 7]: -2% | growth inhibition [6, 8]: -4% | growth inhibition ([6]; at 50.0 µM): -12.7%

CN(C)C(=O)OC1C(=O)N(C)c2ccc(Cl)cc2C2(c3ccccc3)N1C2(Cl)Cl (stereo not given)
growth inhibition [1, 7]: -18% | growth inhibition [1, 8]: 62% | growth inhibition ([1]; at 50.0 µM): -23.3% | growth inhibition [2, 7]: 5% | growth inhibition [2, 8]: 69% | growth inhibition ([2]; at 50.0 µM): -14.8% | growth inhibition [3, 7]: -12% | growth inhibition [3, 8]: 77% (active) | growth inhibition ([3]; at 50.0 µM): -22.2% | growth inhibition [4, 7]: -11% | growth inhibition [4, 8]: 64% | growth inhibition ([4]; at 50.0 µM): -2.85% | growth inhibition [5, 7]: 3% | growth inhibition [5, 8]: 74% (active) | growth inhibition ([5]; at 50.0 µM): -33.4% | growth inhibition [6, 7]: -4% | growth inhibition [6, 8]: 70% (active) | growth inhibition ([6]; at 50.0 µM): 13.8%

COC(=O)C1c2c(C)cc3n2C(C=CC3)C1C(=O)OC (stereo not given)
growth inhibition [1, 7]: 7% | growth inhibition [1, 8]: 69% | growth inhibition ([1]; at 50.0 µM): 13.2% | growth inhibition [2, 7]: 36% | growth inhibition [2, 8]: 96% (active) | growth inhibition ([2]; at 50.0 µM): 19.1% | growth inhibition [3, 7]: -6% | growth inhibition [3, 8]: 24% | growth inhibition ([3]; at 50.0 µM): 4.95% | growth inhibition [4, 7]: 67% | growth inhibition [4, 8]: 78% (active) | growth inhibition ([4]; at 50.0 µM): 26.6% | growth inhibition [5, 7]: 64% | growth inhibition [5, 8]: 92% (active) | growth inhibition ([5]; at 50.0 µM): -10.2% | growth inhibition [6, 7]: -9% | growth inhibition [6, 8]: 54% | growth inhibition ([6]; at 50.0 µM): -3.5%

O=C(CCl)Nc1ccc(Cl)cc1
growth inhibition [1, 7]: 3% | growth inhibition [1, 8]: 44% | growth inhibition ([1]; at 50.0 µM): 54.6% | growth inhibition [2, 7]: 1% | growth inhibition [2, 8]: 29% | growth inhibition ([2]; at 50.0 µM): 59.5% | growth inhibition [3, 7]: -2% | growth inhibition [3, 8]: 44% | growth inhibition ([3]; at 50.0 µM): 67.3% | growth inhibition [4, 7]: -2% | growth inhibition [4, 8]: 16% | growth inhibition ([4]; at 50.0 µM): 40.9% | growth inhibition [5, 7]: 1% | growth inhibition [5, 8]: 40% | growth inhibition ([5]; at 50.0 µM): 51.9% | growth inhibition [6, 7]: 1% | growth inhibition [6, 8]: 45% | growth inhibition ([6]; at 50.0 µM): 61.2%

CCSc1nc(=[N+]2CCCC2)ss1
growth inhibition [1, 7]: 33% | growth inhibition [1, 8]: 99% (active) | growth inhibition ([1]; at 50.0 µM): 98.5% (active) | growth inhibition [2, 7]: 25% | growth inhibition [2, 8]: 100% (active) | growth inhibition ([2]; at 50.0 µM): 97.5% (active) | growth inhibition [3, 7]: 36% | growth inhibition [3, 8]: 99% (active) | growth inhibition ([3]; at 50.0 µM): 98.8% (active) | growth inhibition [4, 7]: 29% | growth inhibition [4, 8]: 100% (active) | growth inhibition ([4]; at 50.0 µM): 81.7% (active) | growth inhibition [5, 7]: 17% | growth inhibition [5, 8]: 100% (active) | growth inhibition ([5]; at 50.0 µM): 89.3% (active) | growth inhibition [6, 7]: 44% | growth inhibition [6, 8]: 99% (active) | growth inhibition ([6]; at 50.0 µM): 97% (active)

O=[N+]([O-])/C=C/c1cccc(F)c1
growth inhibition [1, 7]: 40% | growth inhibition [1, 8]: 99% (active) | growth inhibition ([1]; at 50.0 µM): 99.5% (active) | growth inhibition [2, 7]: 30% | growth inhibition [2, 8]: 99% (active) | growth inhibition ([2]; at 50.0 µM): 99.7% (active) | growth inhibition [3, 7]: 29% | growth inhibition [3, 8]: 99% (active) | growth inhibition ([3]; at 50.0 µM): 99.6% (active) | growth inhibition [4, 7]: 10% | growth inhibition [4, 8]: 99% (active) | growth inhibition ([4]; at 50.0 µM): 99.3% (active) | growth inhibition [5, 7]: 18% | growth inhibition [5, 8]: 98% (active) | growth inhibition ([5]; at 50.0 µM): 99.5% (active) | growth inhibition [6, 7]: 59% | growth inhibition [6, 8]: 99% (active) | growth inhibition ([6]; at 50.0 µM): 99.4% (active)

CC1CCCC[N-]1.CC1CCCC[N-]1.N#C[S-].N#C[S-].[Cd] (stereo not given)
growth inhibition [1, 7]: 20% | growth inhibition [1, 8]: 87% (active) | growth inhibition ([1]; at 50.0 µM): 93.2% (active) | growth inhibition [2, 7]: 9% | growth inhibition [2, 8]: 52% | growth inhibition ([2]; at 50.0 µM): 66.7% | growth inhibition [3, 7]: 12% | growth inhibition [3, 8]: 36% | growth inhibition ([3]; at 50.0 µM): 70.7% (active) | growth inhibition [4, 7]: 7% | growth inhibition [4, 8]: 69% | growth inhibition ([4]; at 50.0 µM): 58% | growth inhibition [5, 7]: 10% | growth inhibition [5, 8]: 26% | growth inhibition ([5]; at 50.0 µM): 67.7% | growth inhibition [6, 7]: 16% | growth inhibition [6, 8]: 39% | growth inhibition ([6]; at 50.0 µM): 73% (active)
